We go through eight compounds from PubChem BioAssay (Tox21).

A number with no mark means an inactive call. Records with an inconclusive call do not appear. Calls of active or inactive are those of the source. Unless noted, calls come from the whole dose curve; as a rule, active = well fitted curve in the direction sought with a large enough effect in the repeat runs; inconclusive = weak or mixed curves; inactive = no such curve, though single readings can be large; an effect the other way counts as inactive or inconclusive.

A short description of assay [1]: qHTS assay to identify small molecule antagonists of the androgen receptor (AR) signaling pathway using the MDA cell line in the presence of 0.5 nM R1881 - cell viability counter screen (AID 1259242). Note: nearly all actives have a fitted effect of over 45% in size. The method in brief:
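Live-cell protease fluorescence, CellTiter-Fluor, 30 min at 37C. Cells: MDA-kb2, 3,000/well, preincubated 5 hr. Compounds plus 0.5 nM R1881 final, 16 hr, 37C, 0% CO2.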

The target in assay [2] is Androgen receptor (Homo sapiens) (UniProt P10275). Kind of assay: qHTS assay to identify small molecule antagonists of the androgen receptor (AR) signaling pathway using the MDA cell line in the presence of 0.5 nM R1881 (AID 1259243). Note: nearly all actives have a fitted effect of over 50% in size. In outline:
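MDA-kb2, MMTV-luc (AR/GR elements); 3,000 cells/well; cpd + 0.5 nM R1881 final; 16 hr 37C, 0% CO2; ONE-Glo 30 min RT; luminescence.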
(In qHTS, concentration-response curves come from the screen itself.)

Assay [3] addresses Estrogen receptor (Homo sapiens) (UniProt P03372). Kind of assay: qHTS assay to identify small molecule antagonists of the estrogen receptor alpha (ER-alpha) signaling pathway using the BG1 cell line in the presence of 0.1 nM 17-beta-estradiol (AID 1259244). Note: nearly all actives have a fitted effect of over 50% in size. The method in brief:
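Luminescence after ONE-Glo (30 min, room temperature) measured ERE-luciferase activity in VM7Luc4E2 cells treated 22 h with compound and 0.1 nM final 17beta-estradiol as stimulator.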

Assay [4] in a line: qHTS assay to identify small molecule phospholipidosis (PLD) inducers (AID 1259344; active = well fitted curve in the direction sought with a large enough effect; an effect the other way counts as inactive or inconclusive). The method in brief: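 Phospholipid accumulation was scored by imaging: fixed, Hoechst-counterstained HepG2 cells stained with LipidTOX Red after 24 h compound exposure at 37 C. Read-outs were pit count and pit intensity per well or per cell, with amiodarone and DMSO controls.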
Assay [5] is described as follows: qHTS assay to identify small molecule HDAC inhibitors (AID 1259364).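 Note: wild-type HCT-116 cells with endogenous class I/II HDAC activity; top concentration of the series differs between compounds; nearly all actives have a fitted effect of over 45% in size.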 The method in brief:
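HCT-116 (wild type), 1,500 cells/well, overnight; compound 2 hr 37C 5% CO2; HDAC-Glo I/II reagent 30 min RT; luminescence readout.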

Assay [6] is described as follows: qHTS assay to identify small molecule HDAC inhibitors - cell viability counter screen (AID 1259365). Note: series mostly up to about 92 µM; nearly all actives have a fitted effect of over 50% in size. The method in brief:
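HCT-116 wild-type, overnight attachment; 2hr drug exposure, 37C; CellTiter-Glo luminescent ATP readout after 30min RT.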

Assay [7] can be described thus: qHTS assay to identify small molecule agonists of the sonic hedgehog signaling (Shh) pathway - cell viability counter screen (AID 1259366). Note: nearly all actives have a fitted effect of over 50% in size. The method in brief: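 Compounds in DMSO were pin-transferred onto 3T3 Gli1-Luc cells that had settled 4hr; plates then stood 24hr at 37C and 5% CO2. One hour before the end, CellTiter-Fluor was added and fluorescence recorded.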

A short description of assay [8]: qHTS assay to identify small molecule antagonists of the sonic hedgehog signaling (Shh) pathway - cell viability counter screen (AID 1259367). Note: nearly all actives have a fitted effect of over 55% in size. In outline: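 Viability was read by CellTiter-Fluor fluorescence in the same wells, reagent added 23 hr into compound treatment and incubated 1 hr at 37C. The 3T3 Gli1-Luc reporter cells (2,000/well) received conditioned medium after compound and ran 24 hr.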

A short description of assay [9]: qHTS assay to identify small molecule agonists of the sonic hedgehog signaling (Shh) pathway (AID 1259368; calls by dose curve;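 note: NIH/3T3-derived 3T3Gli1-Luc cells carrying a stable Gli1-driven firefly luciferase reporter; series mostly up to about 92 µM; nearly all actives have a fitted effect of over 15% in size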). The method in brief: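 Read-out: firefly luciferase luminescence from a Gli1 response element reporter stably integrated in NIH/3T3-derived 3T3Gli1-Luc cells, measured 30 min at room temperature after reagent addition. Compound exposure lasted 24 hr at 37 C, 5% CO2.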

Assay [10] is described as follows: qHTS assay to identify small molecule antagonists of the sonic hedgehog signaling (Shh) pathway (AID 1259369; calls by dose curve; note: nearly all actives have a fitted effect of over 45% in size). In outline:
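Luminescence readout: firefly Luc under Gli1 response element in 3T3Gli1-Luc cells (NIH/3T3 clone). Antagonist mode, stimulation by conditioned medium; compound exposure 24hr at 37 C, 5% CO2.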

The target in assay [11] is Estrogen receptor beta (Homo sapiens) (UniProt Q92731). As to the kind of experiment: qHTS assay to identify small molecule antagonists of the estrogen receptor beta (ER-beta) signaling pathway (AID 1259378; active = well fitted inhibition curve with a large enough effect in the signal ratio in the repeat runs, not every such curve was filed as active; the % refers to the signal ratio). The method in brief:
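Antagonist mode: compounds added to beta-lactamase reporter HEK293T ER-beta-UAS cells stimulated with E2 (1nM final), 16 hr at 37C. LiveBLAzer B/G FRET substrate, 2 hours room temperature, fluorescence read-out.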

Assay [12] in a line: qHTS assay to identify small molecule agonists of the androgen receptor (AR) signaling pathway in the presence of an antagonist - cell viability counter screen (AID 1259379).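 Note: MDA-kb2 human breast cancer cells carrying an MMTV luciferase reporter; series mostly up to about 92 µM; nearly all actives have a fitted effect of over 25% in size.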 In outline:
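Viability counter screen: CellTiter-Fluor fluorescence, measured in the same wells as the luciferase read-out. MDA-kb2 cells, 3,000/well, with nilutamide at 3.0uM final and compounds at 15 concentrations, 16 hr at 37C, 0% CO2.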

Assay [13] can be described thus: qHTS assay to identify small molecule antagonists of the estrogen receptor beta (ER-beta) signaling pathway - cell viability counter screen (AID 1259382).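 Note: HEK293T cells carrying ER-beta-UAS-bla reporter stimulated with estradiol; series mostly up to about 92 µM; nearly all actives have a fitted effect of over 55% in size.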 In outline: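 Luminescent ATP read-out (CellTiter-Glo, 30 min, RT) taken in the same wells as the bla reporter assay. HEK293T ER-beta-UAS-bla cells in 2% charcoal-stripped FBS were exposed to compounds with 1nM E2 for 16 hr at 37C.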

Assay [14] in a line: qHTS assay to identify small molecule agonists or antagonists of the thyroid stimulating hormone receptor (TSHR) signaling pathway - wild type cell line counter screen (AID 1259384; calls by dose curve). In outline: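 Counter screen in untransfected Hek293: compounds (15-point titration, triplicate) plus phosphodiesterase inhibitor Ro20-1724 added after 18 h plating; 30 min RT. Intracellular cAMP via competitive d2/cryptate immunoassay, 1 h incubation.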

Assay [15] concerns the target Thyrotropin receptor (Homo sapiens) (UniProt P16473). Kind of assay: qHTS assay to identify small molecule antagonists of the thyroid stimulating hormone receptor (TSHR) signaling pathway (AID 1259385; calls by dose curve; note: nearly all actives have a fitted effect of over 20% in size). The method in brief: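 Antagonist mode: compound-treated TSHR-expressing HEK293 cells were stimulated with 1.5 ng/mL TSH (final) in presence of Ro20-1724 for 30 min at RT. HTRF cAMP detection after 1 h; each compound tested at 15 concentrations, triplicate.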

Assay [16] in a line: qHTS assay to identify small molecule agonists of the estrogen receptor alpha (ER-alpha) signaling pathway in the presence of an antagonist - cell viability counter screen (AID 1259386).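 Note: series mostly up to about 92 µM; cells exposed to compounds for 22 h at 37 °C before the viability read; nearly all actives have a fitted effect of over 30% in size.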 The method in brief:
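Read-out: CellTiter-Fluor fluorescence after 1hr reagent incubation, measured in the same wells as the luciferase readout. VM7Luc4E2 cells were exposed to 15 compound concentrations with 10.0nM ICI-182,780 for 22hr at 37C.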

Assay [17] in a line: qHTS assay to identify small molecule agonists of the estrogen receptor beta (ER-beta) signaling pathway - cell viability counter screen (AID 1259380). Note: nearly all actives have a fitted effect of over 30% in size. Note: potency is the fitted concentration of half-maximal effect. In outline: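 Luminescence read-out (CellTiter-Glo, 30 min, room temp) taken in the same wells as the beta-lactamase reporter assay; ER-beta-UAS-bla HEK293T cells exposed to DMSO-dissolved compounds for 16 hr at 37C in 2% charcoal-stripped FBS medium.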

Assay [18] has as its target Androgen receptor (Homo sapiens) (UniProt P10275). Kind of assay: qHTS assay to identify small molecule agonists of the androgen receptor (AR) signaling pathway in the presence of an antagonist (AID 1259381; calls by dose curve; note: nearly all actives have a fitted effect of over 15% in size). In outline:
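Luciferase read-out (ONE-Glo, 30min room temperature) in MDA-kb2 MMTV-reporter cells; agonist mode run in presence of AR antagonist nilutamide, 3.0uM final. Compounds tested as 15-point series, 16hr exposure at 37C, 0% CO2.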

Assay [19] addresses Estrogen receptor (Homo sapiens) (UniProt P03372). As to the kind of experiment: qHTS assay to identify small molecule agonists of the estrogen receptor alpha (ER-alpha) signaling pathway in the presence of an antagonist (AID 1259383; calls by dose curve; note: top concentration of the series differs between compounds; nearly all actives have a fitted effect of over 15% in size). In outline: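 Luciferase luminescence (ONE-Glo, 30min at room temperature) measured in VM7Luc4E2 cells after 22hr compound exposure at 15 concentrations, with 10.0nM ICI-182,780 final present; cells express endogenous ER-alpha and carry four EREs upstream of luciferase.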

In assay [20] the target is Estrogen receptor beta (Homo sapiens) (UniProt Q92731). As to the kind of experiment: qHTS assay to identify small molecule agonists of the estrogen receptor beta (ER-beta) signaling pathway (AID 1259377; active = well fitted activation curve with a large enough effect in the signal ratio in the repeat runs, not every such curve was filed as active; the % refers to the signal ratio). The method in brief: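 qHTS in ER-beta-UAS-bla HEK293T cells: 6 hr settling, then 16 hr compound at 37C, then LiveBLAzer substrate 2 h at RT before fluorescence reading.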
Chain of Estrogen receptor beta (Homo sapiens) (Q92731 whole entry, looked up): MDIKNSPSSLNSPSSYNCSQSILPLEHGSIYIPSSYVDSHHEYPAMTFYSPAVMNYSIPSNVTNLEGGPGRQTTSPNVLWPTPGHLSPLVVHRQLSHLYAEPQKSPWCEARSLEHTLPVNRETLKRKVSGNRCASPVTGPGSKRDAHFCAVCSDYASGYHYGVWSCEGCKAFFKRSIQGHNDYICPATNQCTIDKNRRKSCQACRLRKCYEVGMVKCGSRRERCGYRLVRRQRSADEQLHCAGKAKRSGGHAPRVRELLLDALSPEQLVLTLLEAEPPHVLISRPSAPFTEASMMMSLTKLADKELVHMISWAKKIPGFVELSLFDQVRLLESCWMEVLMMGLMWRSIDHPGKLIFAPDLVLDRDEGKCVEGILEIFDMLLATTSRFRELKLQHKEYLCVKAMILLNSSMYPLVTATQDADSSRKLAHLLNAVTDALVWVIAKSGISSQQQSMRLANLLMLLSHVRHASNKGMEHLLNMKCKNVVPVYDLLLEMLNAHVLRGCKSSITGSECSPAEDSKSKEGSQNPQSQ

Chain of Estrogen receptor (Homo sapiens) (P03372 whole entry, looked up): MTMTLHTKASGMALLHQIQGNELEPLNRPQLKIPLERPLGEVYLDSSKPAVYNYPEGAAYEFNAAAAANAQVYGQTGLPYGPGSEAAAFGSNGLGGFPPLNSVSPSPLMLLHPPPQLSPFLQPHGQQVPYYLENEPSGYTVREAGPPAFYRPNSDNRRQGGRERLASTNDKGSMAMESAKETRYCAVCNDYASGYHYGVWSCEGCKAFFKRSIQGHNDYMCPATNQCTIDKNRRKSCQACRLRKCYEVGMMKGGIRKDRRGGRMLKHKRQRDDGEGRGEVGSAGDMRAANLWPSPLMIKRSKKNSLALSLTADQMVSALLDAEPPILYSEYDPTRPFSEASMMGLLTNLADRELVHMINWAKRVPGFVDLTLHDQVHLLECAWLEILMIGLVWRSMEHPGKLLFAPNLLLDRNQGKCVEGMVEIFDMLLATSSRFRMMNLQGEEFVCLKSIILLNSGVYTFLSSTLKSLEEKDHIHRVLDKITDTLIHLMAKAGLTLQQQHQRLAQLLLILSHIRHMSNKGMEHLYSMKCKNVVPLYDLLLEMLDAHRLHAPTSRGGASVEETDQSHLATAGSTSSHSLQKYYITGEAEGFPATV
Chain of Androgen receptor (Homo sapiens) (P10275 whole entry, looked up): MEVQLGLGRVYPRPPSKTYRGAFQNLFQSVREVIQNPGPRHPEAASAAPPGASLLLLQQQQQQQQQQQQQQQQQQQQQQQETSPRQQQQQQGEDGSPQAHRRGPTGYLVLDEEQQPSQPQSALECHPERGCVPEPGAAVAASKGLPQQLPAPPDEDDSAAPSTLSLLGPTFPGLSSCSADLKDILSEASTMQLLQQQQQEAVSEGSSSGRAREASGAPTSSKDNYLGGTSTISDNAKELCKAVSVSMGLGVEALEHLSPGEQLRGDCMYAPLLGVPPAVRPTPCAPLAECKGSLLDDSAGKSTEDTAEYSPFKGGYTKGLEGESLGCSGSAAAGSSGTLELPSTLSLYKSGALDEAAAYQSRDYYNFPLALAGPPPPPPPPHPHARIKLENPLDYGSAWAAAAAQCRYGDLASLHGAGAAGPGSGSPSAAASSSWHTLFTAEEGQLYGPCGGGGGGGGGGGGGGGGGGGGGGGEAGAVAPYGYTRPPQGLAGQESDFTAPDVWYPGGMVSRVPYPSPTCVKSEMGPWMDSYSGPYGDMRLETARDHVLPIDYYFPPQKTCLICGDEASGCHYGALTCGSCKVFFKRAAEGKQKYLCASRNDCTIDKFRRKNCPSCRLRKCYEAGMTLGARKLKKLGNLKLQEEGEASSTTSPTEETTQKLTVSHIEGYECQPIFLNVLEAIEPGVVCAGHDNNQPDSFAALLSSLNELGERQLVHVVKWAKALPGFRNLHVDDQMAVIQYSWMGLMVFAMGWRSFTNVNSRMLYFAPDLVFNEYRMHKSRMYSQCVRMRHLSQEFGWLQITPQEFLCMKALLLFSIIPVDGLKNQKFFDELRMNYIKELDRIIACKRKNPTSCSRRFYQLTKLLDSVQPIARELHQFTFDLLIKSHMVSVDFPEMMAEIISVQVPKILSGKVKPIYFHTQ
Chain of Thyrotropin receptor (Homo sapiens) (P16473 whole entry, looked up): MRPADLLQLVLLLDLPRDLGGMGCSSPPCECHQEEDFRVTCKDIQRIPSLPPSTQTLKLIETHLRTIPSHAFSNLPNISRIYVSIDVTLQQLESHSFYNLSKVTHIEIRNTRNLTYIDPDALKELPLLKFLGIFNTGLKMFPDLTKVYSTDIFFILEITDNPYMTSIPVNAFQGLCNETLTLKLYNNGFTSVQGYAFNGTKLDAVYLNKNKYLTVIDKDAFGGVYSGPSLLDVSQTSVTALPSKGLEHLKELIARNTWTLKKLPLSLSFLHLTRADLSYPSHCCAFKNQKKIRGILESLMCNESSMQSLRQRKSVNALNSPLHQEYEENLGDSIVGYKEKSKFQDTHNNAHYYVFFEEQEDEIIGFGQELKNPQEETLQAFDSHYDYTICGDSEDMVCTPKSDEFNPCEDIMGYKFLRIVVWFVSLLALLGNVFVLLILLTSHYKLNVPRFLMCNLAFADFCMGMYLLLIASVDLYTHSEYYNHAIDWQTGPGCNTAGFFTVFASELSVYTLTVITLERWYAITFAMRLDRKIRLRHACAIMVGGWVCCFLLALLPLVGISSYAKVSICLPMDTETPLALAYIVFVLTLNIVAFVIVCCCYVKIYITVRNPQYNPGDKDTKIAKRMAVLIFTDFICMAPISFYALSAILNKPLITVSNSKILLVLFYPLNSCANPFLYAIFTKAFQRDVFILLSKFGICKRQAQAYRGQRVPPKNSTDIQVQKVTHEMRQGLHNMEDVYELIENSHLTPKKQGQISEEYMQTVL

As for `Cc1cn[nH]c1`, the Potency result in assay [1], in assay [2], in [3], in assay [4], in assay [5] and in [6] was “inactive” in each case. The Potency entry in [7], in [8], in [9], in [10], in [11] and in assay [12] was “inactive” in each case. Also, the Potency entry in [13], in assay [15] and in assay [16] was “inactive” each time. Also, the result in assay [14] was inactive.

On to `CC1=CP(=O)(c2ccccc2)CC1` (stereo not given), for which the Potency result in assay [1], in assay [2], in [3], in assay [5], in [6] and in assay [7] was “inactive” throughout. Besides, the Potency result in [8], in assay [9], in assay [10], in assay [11], in assay [12] and in assay [17] was “inactive” throughout. Further, the Potency entry in assay [18], in assay [19], in [15] and in assay [16] was “inactive” in each case. For the same compound, the result in [14] was inactive.

With `CCCSS/C(CCO)=C(\C)N(C=O)Cc1cnc(C)nc1N`, the Potency result in assay [1], in assay [2], in assay [3], in assay [4], in assay [5] and in assay [6] was “inactive” each time. Besides, the Potency entry in [8], in [9], in [10], in assay [12], in assay [18] and in assay [13] was “inactive” throughout. Moreover, the Potency result in assay [19], in assay [15] and in [16] was “inactive” in each case. Also, the Potency in assay [17] was 26.6 µM (active). In addition, the compound was called inactive in [14].

`C=CC/C=C/C/C=C/C/C=C/C`: the Potency result in assay [1], in assay [2], in assay [3], in [5], in assay [6] and in assay [7] was “inactive” throughout. Also, the Potency result in assay [8], in assay [9], in [10], in assay [20], in assay [11] and in assay [12] was “inactive” throughout. The Potency result in [17], in assay [13], in assay [15] and in assay [16] was “inactive” throughout. The compound was classed as inactive in assay [14].

In the case of `CC(C)(C)c1n[nH]c(=O)n(N)c1=O`, the Potency entry in assay [1], in assay [2], in assay [3], in [5], in assay [6] and in assay [7] was “inactive” throughout. Also, the Potency result in [8], in assay [9], in assay [10], in [20], in [11] and in assay [12] was “inactive” in each case. Further, the Potency result in assay [17], in assay [18], in assay [13], in assay [15] and in [16] was “inactive” each time. For the same compound, the outcome in assay [14] was inactive.

Take `CCCCCCCC(=O)OCC`: the Potency entry in [1], in [2], in assay [3], in assay [5], in [6] and in assay [7] was “inactive” each time. Further, the Potency entry in assay [9], in [10], in assay [12], in [17], in assay [19] and in assay [15] was “inactive” in each case. For the same compound, in assay [16], the Potency entry is “inactive”. For the same compound, the result in assay [14] was inactive.

With `CCCCCCCOC(=O)c1ccccc1C(=O)OCCCCCCC`, the Potency result in assay [1], in assay [2], in [3], in assay [5], in assay [6] and in [7] was “inactive” throughout. In addition, the Potency entry in assay [8], in assay [9], in assay [12], in assay [17], in assay [19] and in [15] was “inactive” in each case. Moreover, the Potency result in assay [16] is “inactive”. Besides, the compound was classed as inactive in assay [14].

Turning to `CC1CNCC(C)O1` (stereo not given), the Potency result in assay [1], in assay [2], in [3], in assay [5], in [7] and in assay [8] was “inactive” throughout. Besides, the Potency entry in assay [9], in assay [10], in [20], in assay [11], in assay [12] and in assay [17] was “inactive” throughout. Moreover, the Potency entry in assay [13], in assay [19], in assay [15] and in assay [16] was “inactive” each time. In addition, the compound was classed as inactive in [14].
